Reference: PubChem BioAssay (NCI)
About 83,000 compounds went through this panel and 20% of them were active in at least one assay; those are over-represented in the sample as a whole.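 Percent growth is the endpoint: 0 to 100 indicates growth inhibition (40 means 60% inhibition), 0 means no net growth, and negative values indicate cell death.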 A number with no mark means an inactive call. Rule for the calls: active = growth percent below 10; inactive = the rest.

Test system: BT-549 breast
Experiment: NCI-60 one-dose screen, 48 h (100 = growth as untreated, 0 = no growth, -100 = all killed)
Details: 10 µM

SMILES | growth [%]
COc1ccc(S(=O)(=O)Nc2c(/C=C\c3cc(OC)c(OC)c(OC)c3)ccc(OC)c2O)cc1 | 40.6
Cc1cn(C2CCCCO2)c(=O)nc1NO (stereo not given) | 107
N=c1nc(N)ncn1-c1ccccc1 | 107
CCCCCCCNc1nc(C=O)ncc1-c1ccc(C(F)(F)F)cc1 | 99.7
C/C(N)=C(\C#N)C(=O)c1ccccc1 | 113
CC1CC(=O)OC(C)C1 (stereo not given) | 114
Cc1cc(=O)n2nnc3c4ccccc4ccc3n12 | 72.8
COc1ccc(-c2nn(-c3cccc(NC(=O)c4cc(C(F)(F)F)cc(C(F)(F)F)c4)c3)cc2-c2ccncc2)cc1Cl | 87.3
Cc1ccc(S(=O)(=O)OCCN(CCOS(=O)(=O)c2ccc(C)cc2)c2c[nH]c(=O)[nH]c2=O)cc1 | 112
O=C(Nc1ccc(Cl)cc1)N1NC(c2ccc(Cl)cc2)C=C1c1ccccc1 (stereo not given) | 102
CCn1cc(C(=O)O)c(=O)c2cnc(N3CCCC3)nc21 | 104
COc1ccc(C2=Nc3c(C)nn(-c4ccccc4)c3NC(c3ccc(Oc4ccnc5cc(Cl)ccc45)c(OC)c3)C2)cc1 (stereo not given) | 93
Cn1c(N)c(N=Nc2ccc(S(=O)(=O)Nc3nccs3)cc2)c(=O)n(C)c1=O | 97.9
COc1cc(-c2nc(-c3nnc(-c4ccccc4Cl)o3)c3ccccn23)cc(OC)c1OC | 89.5
COc1ccc(-c2nc3sc(-c4ccc(OC)cc4)c(-c4ccc(OC)cc4)n3c2/C=C/c2ccc(C(C)C)cc2)cc1 | 98.6
